Assay results: PubChem BioAssay (EPA / NIEHS)
Activity calls are given as the source filed them. Rule for the calls: active = hit-call score of the fitted dose curve at least 0.9, where 1 is the maximum; inactive = score below 0.9.

tested on: not listed separately; test: ATG_BRE_CIS: Attagene CIS-FACTORIAL HepG2 Assay for human Bone Morphogenetic Protein (BMP) Response Element (BRE) (AID 2282933); conditions: HepG2 BMP response element reporter, Attagene transcription factor profiling; actives raise or lower the signal
Summary of the method: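 After a 24 h chemical treatment, transiently transfected HepG2 cells were lysed for RNA; reporter transcripts were quantified by fluorescent RT-PCR and capillary electrophoresis, normalised to DMSO.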

outcome, inactive:
CC1(C)S[C@@H]2[C@H](NC(=O)[C@H](N)c3ccccc3)C(=O)N2[C@H]1C(=O)O, CCC(C)(CCC(C)C)C(=O)O (stereo not drawn), Clc1ccccn1, c1cc(N(CC2CO2)CC2CO2)ccc1Cc1ccc(N(CC2CO2)CC2CO2)cc1 (stereo not drawn), CCCCCCOC(=O)CCCCCCCC(=O)OCCCCCC, CC1=NN(c2cc(Cl)c(S(=O)(=O)O)cc2Cl)C(=O)C1N=Nc1ccc(S(=O)(=O)O)cc1 (stereo not drawn), O=C(O)Cc1c[nH]c2ccccc12, NCc1ccccc1, O=[N+]([O-])c1ccc2nc[nH]c2c1, CCCCn1cc[n+](C)c1, CC(C)CC(=O)O, Cc1cc(O)cc(C)c1Cl, CC(C)n1c(/C=C/[C@@H](O)C[C@@H](O)CC(=O)O)c(-c2ccc(F)cc2)c2ccccc21, CC(O)(P(=O)(O)O)P(=O)(O)O, Cc1ccccc1S(N)(=O)=O, C=C(C)C(=O)OCC1CCCO1 (stereo not drawn), OCCOCCOCCOCCOCCO, CC(C)CC(=O)CC(C)CC(C)C (stereo not drawn), CCCOCCC, CN(C)CCCN1c2ccccc2CCc2ccc(Cl)cc21, CC/C=C\CC1=C(C)CCC1=O, COC(OC)C(C)c1ccccc1 (stereo not drawn), F[B-](F)(F)F, COCCCN, CC1=CCCC(C)(C)C12CCC(C)O2 (stereo not drawn), CC(=O)c1nccs1, COc1ccccc1OCC(O)CO (stereo not drawn), O=C(O)c1nc(Cl)c(Cl)c(Cl)c1Cl, CC=CC(=O)O

AC50, active:
CCCc1c(OCCCCc2nn[nH]n2)ccc(C(C)=O)c1O 180 µM, Cc1cccnc1 167 µM

target: Retinoic acid receptor alpha (Homo sapiens) (UniProt P10276); test: ATG_DR5_RAR_CIS: Attagene CIS-FACTORIAL HepG2 Assay for human Retinoic Acid Receptor Alpha (RARE), DR5 submotif (AID 2282934); conditions: HepG2 Attagene cis-factorial RARE DR5 reporter, mRNA; actives raise or lower the signal;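 for AC50: reporter responds to endogenous RAR alpha beta and gamma in HepG2 not RARA alone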
Summary of the method: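 HepG2 cells transiently transfected with multiplexed reporter units under cis (DR5 RARE) promoters, so endogenous transcription factor activity is measured. After 24 h compound exposure, reporter mRNA is quantified by RT-PCR with fluorescent labelling and capillary electrophoresis; bidirectional fitting versus DMSO.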

Sequence of Retinoic acid receptor alpha (Homo sapiens) (P10276 whole entry, looked up): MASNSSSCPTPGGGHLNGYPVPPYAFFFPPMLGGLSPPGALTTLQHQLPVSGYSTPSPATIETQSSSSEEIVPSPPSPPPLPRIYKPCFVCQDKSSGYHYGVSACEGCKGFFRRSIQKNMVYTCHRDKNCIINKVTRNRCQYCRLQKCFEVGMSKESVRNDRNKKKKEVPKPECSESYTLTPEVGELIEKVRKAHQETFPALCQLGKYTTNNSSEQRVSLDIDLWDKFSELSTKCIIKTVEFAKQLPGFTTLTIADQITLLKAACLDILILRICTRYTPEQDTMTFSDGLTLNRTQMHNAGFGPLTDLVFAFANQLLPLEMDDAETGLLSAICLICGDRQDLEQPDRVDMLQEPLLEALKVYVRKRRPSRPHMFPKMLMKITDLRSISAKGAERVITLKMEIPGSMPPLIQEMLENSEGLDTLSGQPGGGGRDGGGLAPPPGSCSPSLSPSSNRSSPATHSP

outcome, inactive:
CCC(C)(CCC(C)C)C(=O)O (stereo not drawn), Clc1ccccn1, c1cc(N(CC2CO2)CC2CO2)ccc1Cc1ccc(N(CC2CO2)CC2CO2)cc1 (stereo not drawn), CC(C)CC(=O)O, Cc1ccccc1S(N)(=O)=O, C=C(C)C(=O)OCC1CCCO1 (stereo not drawn), OCCOCCOCCOCCOCCO, CC(C)CC(=O)CC(C)CC(C)C (stereo not drawn), CCCOCCC, COC(OC)C(C)c1ccccc1 (stereo not drawn), CC(=O)c1nccs1, O=C(O)c1nc(Cl)c(Cl)c(Cl)c1Cl, CC=CC(=O)O

AC50, active:
Cc1cc(O)cc(C)c1Cl 79.6 µM

target: Transcription factor E2F1 (Homo sapiens) (UniProt Q01094); test: ATG_E2F_CIS: Attagene CIS-FACTORIAL HepG2 Assay for human E2F Transcription Factor 1 (AID 2282935); conditions: HepG2 Attagene cis-reporter, E2F reporter RNA transcripts; actives raise or lower the signal
Summary of the method: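 In this cis-factorial format, endogenous factor activity drives transfected reporters in HepG2; transcripts collected at 24 h are quantified by fluorescence after RT-PCR and capillary separation.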

Sequence of Transcription factor E2F1 (Homo sapiens) (Q01094 whole entry, looked up): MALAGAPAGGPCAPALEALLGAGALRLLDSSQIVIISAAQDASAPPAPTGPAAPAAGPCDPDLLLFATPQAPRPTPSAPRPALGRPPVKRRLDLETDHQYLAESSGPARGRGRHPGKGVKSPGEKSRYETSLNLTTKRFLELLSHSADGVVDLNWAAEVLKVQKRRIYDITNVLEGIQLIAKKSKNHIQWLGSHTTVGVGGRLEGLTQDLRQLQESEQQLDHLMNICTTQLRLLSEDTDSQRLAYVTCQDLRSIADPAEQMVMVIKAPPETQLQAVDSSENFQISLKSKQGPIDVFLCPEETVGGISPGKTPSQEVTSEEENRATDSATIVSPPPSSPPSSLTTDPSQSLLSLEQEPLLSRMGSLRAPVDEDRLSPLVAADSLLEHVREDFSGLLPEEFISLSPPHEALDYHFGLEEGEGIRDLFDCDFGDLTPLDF

outcome, inactive:
CC1(C)S[C@@H]2[C@H](NC(=O)[C@H](N)c3ccccc3)C(=O)N2[C@H]1C(=O)O, CCC(C)(CCC(C)C)C(=O)O (stereo not drawn), Cc1cc(C)c(S(=O)(=O)O)cc1N=Nc1cc(S(=O)(=O)O)c2ccccc2c1O, CCCc1c(OCCCCc2nn[nH]n2)ccc(C(C)=O)c1O, Clc1ccccn1, c1cc(N(CC2CO2)CC2CO2)ccc1Cc1ccc(N(CC2CO2)CC2CO2)cc1 (stereo not drawn), CCCCCCOC(=O)CCCCCCCC(=O)OCCCCCC, CC1=NN(c2cc(Cl)c(S(=O)(=O)O)cc2Cl)C(=O)C1N=Nc1ccc(S(=O)(=O)O)cc1 (stereo not drawn), O=C(O)Cc1c[nH]c2ccccc12, CCCCCCCCCCC1CO1 (stereo not drawn), NCc1ccccc1, O=[N+]([O-])c1ccc2nc[nH]c2c1, CCCCn1cc[n+](C)c1, CC(C)CC(=O)O, C[Si](C)(C)O[Si](C)(C)O[Si](C)(C)C, Cc1cc(O)cc(C)c1Cl, CC(C)n1c(/C=C/[C@@H](O)C[C@@H](O)CC(=O)O)c(-c2ccc(F)cc2)c2ccccc21, CC1=C(CC=O)C(C)(C)CCC1, CC(O)(P(=O)(O)O)P(=O)(O)O, Cc1cccnc1, Cc1ccccc1S(N)(=O)=O, C=C(C)C(=O)OCC1CCCO1 (stereo not drawn), OCCOCCOCCOCCOCCO, C1=CCC=C1, CC(C)CC(=O)CC(C)CC(C)C (stereo not drawn), CCCOCCC, CN(C)CCC(c1ccc(Cl)cc1)c1ccccn1 (stereo not drawn), CN(C)CCCN1c2ccccc2CCc2ccc(Cl)cc21, CC/C=C\CC1=C(C)CCC1=O, C[C@H]1C[C@H]2[C@@H]3CCC4=CC(=O)C=C[C@]4(C)[C@@]3(F)[C@@H](O)C[C@]2(C)[C@@]1(O)C(=O)CO, COC(OC)C(C)c1ccccc1 (stereo not drawn), F[B-](F)(F)F, COCCCN, CC1=CCCC(C)(C)C12CCC(C)O2 (stereo not drawn), CC(=O)c1nccs1, COc1ccccc1OCC(O)CO (stereo not drawn), OCCN(CCO)c1cccc(Cl)c1, O=C(O)c1nc(Cl)c(Cl)c(Cl)c1Cl, CC=CC(=O)O

tested on: not listed separately; test: ATG_E_Box_CIS: Attagene CIS-FACTORIAL HepG2 Assay for human Enhancer Box (E-box) (AID 2282936); conditions: HepG2 E-box cis-reporter transcription, actives raise or lower the signal
Summary of the method: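 Measured 24 h post-dosing in HepG2 cells transfected with multiple cis-regulated reporter units, signal being reporter mRNA induction detected by fluorescent RT-PCR with capillary electrophoresis; gain or loss fitted against DMSO.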

outcome, inactive:
CC1(C)S[C@@H]2[C@H](NC(=O)[C@H](N)c3ccccc3)C(=O)N2[C@H]1C(=O)O, CCC(C)(CCC(C)C)C(=O)O (stereo not drawn), Cc1cc(C)c(S(=O)(=O)O)cc1N=Nc1cc(S(=O)(=O)O)c2ccccc2c1O, CCCc1c(OCCCCc2nn[nH]n2)ccc(C(C)=O)c1O, Clc1ccccn1, CCCCCCOC(=O)CCCCCCCC(=O)OCCCCCC, CC1=NN(c2cc(Cl)c(S(=O)(=O)O)cc2Cl)C(=O)C1N=Nc1ccc(S(=O)(=O)O)cc1 (stereo not drawn), O=C(O)Cc1c[nH]c2ccccc12, CCCCCCCCCCC1CO1 (stereo not drawn), NCc1ccccc1, O=[N+]([O-])c1ccc2nc[nH]c2c1, CCCCn1cc[n+](C)c1, CC(C)CC(=O)O, C[Si](C)(C)O[Si](C)(C)O[Si](C)(C)C, Cc1cc(O)cc(C)c1Cl, CC(C)n1c(/C=C/[C@@H](O)C[C@@H](O)CC(=O)O)c(-c2ccc(F)cc2)c2ccccc21, CC1=C(CC=O)C(C)(C)CCC1, CC(O)(P(=O)(O)O)P(=O)(O)O, Cc1cccnc1, Cc1ccccc1S(N)(=O)=O, C=C(C)C(=O)OCC1CCCO1 (stereo not drawn), OCCOCCOCCOCCOCCO, C1=CCC=C1, CC(C)CC(=O)CC(C)CC(C)C (stereo not drawn), CCCOCCC, CN(C)CCC(c1ccc(Cl)cc1)c1ccccn1 (stereo not drawn), CN(C)CCCN1c2ccccc2CCc2ccc(Cl)cc21, CC/C=C\CC1=C(C)CCC1=O, C[C@H]1C[C@H]2[C@@H]3CCC4=CC(=O)C=C[C@]4(C)[C@@]3(F)[C@@H](O)C[C@]2(C)[C@@]1(O)C(=O)CO, COC(OC)C(C)c1ccccc1 (stereo not drawn), F[B-](F)(F)F, COCCCN, CC1=CCCC(C)(C)C12CCC(C)O2 (stereo not drawn), CC(=O)c1nccs1, COc1ccccc1OCC(O)CO (stereo not drawn), OCCN(CCO)c1cccc(Cl)c1, O=C(O)c1nc(Cl)c(Cl)c(Cl)c1Cl, CC=CC(=O)O

AC50, active:
c1cc(N(CC2CO2)CC2CO2)ccc1Cc1ccc(N(CC2CO2)CC2CO2)cc1 (stereo not drawn) 34.3 µM
